From PubChem BioAssay
An excerpt weighted towards active compounds, which were near 28% of everything screened.
Pyk2 oligo antag: antagonists of Pyk2 self-association, primary screen, Q293 cells, FERM NanoBiT luminescence, HTS; Protein-tyrosine kinase 2-beta (Homo sapiens), Q14289; hits give low values; z-score (the deposit names both 25 µM and 10 µM); 0.83% of 99,000 active;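 active means Z-score of -3 or lower, scaled per plate to the spread of control and sample wells; inactive means z-score above -3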;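 further: negative z-score means lost luminescence so less FERM oligomerization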
Target sequence (Q14289 whole entry, looked up): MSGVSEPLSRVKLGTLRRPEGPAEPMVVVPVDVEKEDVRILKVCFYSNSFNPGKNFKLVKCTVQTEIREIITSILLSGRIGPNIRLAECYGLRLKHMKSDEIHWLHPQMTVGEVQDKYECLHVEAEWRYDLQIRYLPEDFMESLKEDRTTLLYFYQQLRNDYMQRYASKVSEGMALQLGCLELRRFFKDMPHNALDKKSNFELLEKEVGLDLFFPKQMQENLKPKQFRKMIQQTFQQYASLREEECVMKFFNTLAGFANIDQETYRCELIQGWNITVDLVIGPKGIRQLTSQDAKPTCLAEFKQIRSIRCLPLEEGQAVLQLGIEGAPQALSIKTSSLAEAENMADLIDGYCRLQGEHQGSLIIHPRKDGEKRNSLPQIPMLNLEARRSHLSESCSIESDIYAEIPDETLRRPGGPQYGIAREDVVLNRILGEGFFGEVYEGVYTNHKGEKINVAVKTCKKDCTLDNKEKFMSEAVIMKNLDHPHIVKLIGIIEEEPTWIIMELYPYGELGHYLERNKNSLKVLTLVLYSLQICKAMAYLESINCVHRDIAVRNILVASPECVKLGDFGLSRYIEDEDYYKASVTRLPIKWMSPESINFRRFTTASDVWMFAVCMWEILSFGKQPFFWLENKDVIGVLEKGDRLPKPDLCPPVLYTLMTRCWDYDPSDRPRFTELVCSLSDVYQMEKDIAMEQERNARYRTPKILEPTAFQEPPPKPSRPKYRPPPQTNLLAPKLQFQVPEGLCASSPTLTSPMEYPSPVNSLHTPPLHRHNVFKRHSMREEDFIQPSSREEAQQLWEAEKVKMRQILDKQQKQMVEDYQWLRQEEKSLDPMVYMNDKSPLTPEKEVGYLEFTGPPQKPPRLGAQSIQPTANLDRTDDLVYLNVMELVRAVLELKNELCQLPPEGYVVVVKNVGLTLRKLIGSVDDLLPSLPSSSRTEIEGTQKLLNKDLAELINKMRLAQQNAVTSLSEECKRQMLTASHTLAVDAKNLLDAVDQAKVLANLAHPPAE
CYP2C9 inh: blockers of cytochrome P450 2C9 activity – biochemical, luminescence, ADME assay, primary screen. P11712. CYP2C9 Supersomes, luciferin-H conversion. inhibition, % at 5 µM. 20% of 96,000 active;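 active means blocking of liver enzyme CYP2C9 beyond about 50% at 5 µM, limit read from the data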
CYP2C19 activ: human CYP2C19 activators, primary screen, biochemical, luminescence; activation factor at 5 µM; 96,000 tested, under 10 active; recombinant CYP2C19, luciferin-H EGE luminescence; hits give high values; 0 = fully inhibited enzyme, 1 = untreated enzyme;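 active means activation factor of at least 2 at 5 µM in the primary screen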
CYP2C19 inh: blockers of cytochrome P450 2C19 activity – biochemical, luminescence, ADME assay, primary screen. P33261. CYP2C19 Supersomes, luciferin-H EGE luminescence, 30 min. 21% of 96,000 active. inhibition, % at 5 µM;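 active means CYP2C19 inhibition above a set limit at 5 µM in the primary screen, cut at about 50% in these data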
CYP2C9 activ: human CYP2C9 activators, primary screen, biochemical, luminescence; Cytochrome P450 2C9 (Homo sapiens), P11712; recombinant CYP2C9, luciferin-H conversion; hits give high values; factor 1 = untreated enzyme, 0 = blocked; activation factor at 5 µM; 1.4% of 96,000 active;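 active means activation factor of 2 or more for CYP2C9 at a 5 µM dose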
Large screens that a line does not name were inactive.

C=CCNS(=O)(=O)c1nc(C)c(Cl)c(C)c1C#N	none
O=C(NC(c1ccc(Cl)cc1)c1c(O)ccc2ccccc12)c1ccccc1 (stereo not drawn)	none (no result: CYP2C9 inh, CYP2C19 activ, CYP2C19 inh, CYP2C9 activ)
COC(=O)c1sc(NC(=O)c2cc(-c3ccccc3)nc3ccccc23)c(C#N)c1C	CYP2C9 inh 64.5
CS(=O)(=O)N(Cc1ccccc1)c1ccccc1C(=O)Nc1ccccc1C(=O)NCc1ccco1	CYP2C9 inh 84, CYP2C19 inh 89
O=S(=O)(NCc1ccncc1)c1ccc(Br)s1	CYP2C9 inh 51, CYP2C19 inh 98
CN1CCN(c2cc(-c3ccccc3)nc3cc(-c4ccc(F)cc4)nn23)CC1	none
CC(Oc1ccccc1)C(=O)Nc1ccccc1O (stereo not drawn)	CYP2C9 inh 86.9, CYP2C19 inh 86.8
O=C(/C=C/c1ccccc1)N1CCN(c2ccccn2)CC1	CYP2C9 inh 52.9
CCN(CCCNC(=O)CC(C(=O)N1CCc2ccccc21)n1ccnc1)c1ccccc1 (stereo not drawn)	CYP2C19 inh 94
CC1CCCC(C)N1CCNC(=O)Nc1ccc(Cl)cc1 (stereo not drawn)	none
CC(C)=C(NC(=O)c1ccccc1)C(=O)NCCCC(=O)O	none
Cn1c(Cn2c(=O)sc3ccccc32)nnc1SCc1cccnc1	none (no result: Pyk2 oligo antag)
COc1ccccc1C(=O)Nc1sc2c(c1C(=O)NCc1ccco1)CCCC2	CYP2C9 inh 84.0
Cc1onc(-c2c(F)cccc2Cl)c1C(=O)NCCc1ccc(S(N)(=O)=O)cc1	none
Cc1ccccc1CNC(=O)c1ccccc1N	none
Cc1cc(C(=O)CN2C(=O)c3ccccc3S2(=O)=O)c(C)n1-c1ccccc1	CYP2C9 inh 66.3, CYP2C19 inh 78.8
COc1cc(NC(=O)Cc2nn(C)c(=O)c3ccccc23)cc(OC)c1	CYP2C9 inh 86.1
COc1cc(S(=O)(=O)N2CCN(c3ccc(F)cc3)CC2)ccc1Cl	Pyk2 oligo antag -3.28
COc1ccc(-n2c(C)cc(C(=O)COc3ccc(-n4cnnn4)cc3)c2C)cc1	none
NS(=O)(=O)c1ccc(CCNC(=O)CCC2COc3ccccc3O2)cc1 (stereo not drawn)	none (no result: CYP2C9 inh, CYP2C19 activ, CYP2C19 inh, CYP2C9 activ)
CCS(=O)(=O)c1ccc(S(=O)(=O)CC)s1	none
C=CCn1c(C)cc(C(=O)CSc2nc3ccccc3o2)c1C	CYP2C19 inh 64
CCCCC1(O)CC(C(F)(F)F)=NN1C(=O)COc1ccccc1 (stereo not drawn)	none (no result: CYP2C9 inh, CYP2C19 activ, CYP2C19 inh, CYP2C9 activ)
CC1=CC(C)(C)N(C(=O)CSc2nnc(C)s2)c2ccc(C)cc21	none
COc1ccc(S(=O)(=O)Cc2ccc(C(=O)N3CCN(c4cc(Cl)ccc4C)CC3)o2)cc1	CYP2C9 inh 84.8, CYP2C19 inh 61.2 (no result: Pyk2 oligo antag)
CCn1cc(Br)c(C(=O)NC(C)c2ccccc2)n1 (stereo not drawn)	none
Cc1cccc(NC(=O)C2(c3ccc([N+](=O)[O-])cc3)CCCC2)c1	CYP2C19 inh 78
Nc1ccccc1C#Cc1ccccc1	CYP2C19 inh 52.6 (no result: Pyk2 oligo antag)
N#CC1=C(N)N(c2ccccc2C#N)C2=C(C(=O)CCC2)C1c1ccsc1 (stereo not drawn)	CYP2C9 inh 62
COc1cc2c(cc1OC)CN(S(C)(=O)=O)CC2	none (no result: Pyk2 oligo antag)
Cc1cc2ccccc2cc1CN1CCOCC1	CYP2C19 inh 58.0
Cn1c(CN2CCCCC2)nc2cc(NS(=O)(=O)c3ccc(Cl)cc3)ccc21	CYP2C9 inh 67.3
COC(=O)COc1ccc(S(=O)(=O)Nc2ccc(NC(C)=O)cc2)cc1C	CYP2C19 inh 76.5
Cc1c(F)cccc1NC(=O)CSCC(=O)Nc1ccccc1	CYP2C9 inh 56, CYP2C19 inh 56
CCC(=O)Nc1cccc(NC(=O)c2cccc([N+](=O)[O-])c2)c1	none
Cc1ccc(-c2nc3cccnc3o2)cc1NC(=O)COc1ccc(C(C)(C)C)cc1	CYP2C9 inh 55
